Laboratory results from PubChem BioAssay (EPA / NIEHS).
Results filed as inconclusive are left out. The source made the active and inactive calls. The calls were made as follows: active = hit-call score of the fitted dose curve at least 0.9, where 1 is the maximum; inconclusive = response in the unintended direction; inactive = score below 0.9.

target: Bile acid receptor (Homo sapiens) (UniProt Q96RI1); assay: NVS_NR_hFXR_Agonist: NovaScreen (NVS) Nuclear Receptor Binding Assay for human Farnesoid X Receptor Agonism (FXR) (AID 2283347)
Sequence (Q96RI1 whole entry, looked up): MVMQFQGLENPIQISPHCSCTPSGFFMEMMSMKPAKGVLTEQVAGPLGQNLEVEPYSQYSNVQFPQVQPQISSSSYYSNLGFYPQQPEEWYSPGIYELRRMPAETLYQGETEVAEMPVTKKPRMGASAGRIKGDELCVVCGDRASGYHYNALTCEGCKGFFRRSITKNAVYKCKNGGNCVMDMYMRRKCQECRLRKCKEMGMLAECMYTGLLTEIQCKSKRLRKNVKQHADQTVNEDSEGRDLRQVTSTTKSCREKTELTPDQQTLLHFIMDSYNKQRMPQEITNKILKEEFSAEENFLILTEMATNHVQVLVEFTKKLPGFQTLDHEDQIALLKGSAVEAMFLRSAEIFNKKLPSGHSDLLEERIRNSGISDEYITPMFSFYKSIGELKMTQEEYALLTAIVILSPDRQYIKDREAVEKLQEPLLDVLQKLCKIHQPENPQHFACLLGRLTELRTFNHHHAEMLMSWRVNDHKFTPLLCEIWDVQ
In short: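 Agonist-mode FXR assay read by time-resolved FRET 1 h after compound addition, using isolated human receptor protein without cells. Duplicate 25 uM single-point primary screen, concentration series for confirmed actives; DMSO as baseline.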

Structure (SMILES) | outcome
c1ccc(C[n+]2cccc3ccccc32)cc1 | inactive
CCCCOC(=O)[C@@H](C)Oc1ccc(Oc2ccc(C(F)(F)F)cn2)cc1 | inactive
CCN(CCC#N)c1ccc(N=Nc2c(Cl)cc([N+](=O)[O-])cc2Cl)cc1 | inactive

target: Estrogen receptor (Homo sapiens) (UniProt P03372); assay: NVS_NR_hER: NovaScreen (NVS) Nuclear Receptor Binding Assay for human Estrogen Receptor (ER) (AID 2283348)
Sequence (P03372 whole entry, looked up): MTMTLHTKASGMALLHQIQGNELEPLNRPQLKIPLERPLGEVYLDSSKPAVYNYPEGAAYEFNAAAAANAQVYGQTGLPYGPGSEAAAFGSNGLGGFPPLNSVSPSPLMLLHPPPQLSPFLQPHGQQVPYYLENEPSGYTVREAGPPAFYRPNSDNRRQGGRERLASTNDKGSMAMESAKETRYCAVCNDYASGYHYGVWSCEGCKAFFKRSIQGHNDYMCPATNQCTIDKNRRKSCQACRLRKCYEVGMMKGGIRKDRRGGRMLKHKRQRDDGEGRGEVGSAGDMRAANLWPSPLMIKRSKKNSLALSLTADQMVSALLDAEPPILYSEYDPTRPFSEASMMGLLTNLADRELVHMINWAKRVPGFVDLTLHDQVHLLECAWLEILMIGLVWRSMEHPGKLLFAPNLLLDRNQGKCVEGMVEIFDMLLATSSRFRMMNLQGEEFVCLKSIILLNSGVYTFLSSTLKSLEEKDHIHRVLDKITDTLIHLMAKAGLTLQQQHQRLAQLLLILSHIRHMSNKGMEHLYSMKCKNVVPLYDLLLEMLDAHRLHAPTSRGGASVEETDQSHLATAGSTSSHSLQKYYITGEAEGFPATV
In short: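 Cell-free MCF7-derived ER preparation, specific radioligand displaced by test compound, read by scintillation counting 18 h post-dosing. Duplicate single-point 25 uM screen, then concentration-response confirmation; DMSO baseline.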

Structure (SMILES) | AC50 | outcome
CSc1ccc(C(=O)C(C)(C)N2CCOCC2)cc1 | 25 µM (active) | 
CCN(CC)c1c([N+](=O)[O-])cc(C(F)(F)F)c(N)c1[N+](=O)[O-] |  | inactive
COP(=O)(OC)Oc1ccc([N+](=O)[O-])cc1 |  | inactive
CC(Oc1ccc(Oc2ncc(C(F)(F)F)cc2Cl)cc1)C(=O)O (stereo unspecified) |  | inactive
COC(=O)C(C)N(C(=O)Cc1ccccc1)c1c(C)cccc1C (stereo unspecified) |  | inactive
CC(C)OC(=O)C(O)(c1ccc(Cl)cc1)c1ccc(Cl)cc1 |  | inactive
CC(=O)[O][Pb]([c]1ccccc1)([c]1ccccc1)[c]1ccccc1 | 8.22 µM (active) | 
CCOP(=O)(Sc1ccccc1)Sc1ccccc1 |  | inactive
OC(c1ccc(F)cc1)(c1cncnc1)c1ccccc1Cl (stereo unspecified) | 21.2 µM (active) | 
N#Cc1sc2c(=O)c3ccccc3c(=O)c=2sc1C#N | 10.3 µM (active) | 
C=CC(=O)OCCCCO |  | inactive
IC(I)=C(I)I |  | inactive
[Hg+2].[I-].[I-] |  | inactive
